# Experimental data from ChEMBL document CHEMBL3988442, “University of Dundee, Small-Polar-MMV Screening Library” (2021).
# The whole screen tested about 48,000 compounds, of which about 13,000 (27%) showed an effect of 50% or more. The list shows a part of the results.
# System: Wolbachia pipientis
# Test: Anti-Wolbachia Cell-Based Screen
# Format: functional
# Parameters: scale not given: in the data most compounds retested in dose-response had high values
# Conditions: 5 µM
row,Compound,Percent Effect [%]
1,CC(NC(=O)N1CCC2(C1)OCCO2)c1cccc(Cl)c1 (stereo not drawn),-15.89
2,Cc1cnc2c(S(=O)(=O)NC(=O)C(C)OCC3CC3)cccc2c1 (stereo not drawn),-0.9774
3,CS(=O)(=O)N1CCN(Cc2ccc(F)cc2Br)CC1,0.07282
4,CCS(=O)(=O)N1CCc2onc(CNc3ncccn3)c2C1,3.304
5,O=C(NC1CCCN(c2ccccc2Cl)C1)c1ccc(=O)[nH]n1 (stereo not drawn),90.33
6,COc1ccc(CN(C)[C@@H]2CN(C(=O)c3ccccc3)C[C@H]2O)cc1,114.6
7,CSc1sc(NC(=O)Cc2c(C)nc(C)[nH]c2=O)nc1C,-3.918
8,CCC(C)(NCC(=O)Nc1ccccc1)c1nc(C)cs1 (stereo not drawn),-1.246
9,O=C(O)C(F)(F)F.O=C(O)C(F)(F)F.c1cc(CN2CCC3(CC2)CC(N2CCCC2)CO3)co1 (stereo not drawn),-12.83
10,Cc1nc(CN2C(=O)C[C@H]3[C@H]2CCN3CC2CCOC2)cs1.O=C(O)C(F)(F)F (stereo partly drawn),100.2
11,CCC(Oc1ccc(N(C)S(C)(=O)=O)cc1)C(=O)NC (stereo not drawn),9.37
12,CC(C)N(C)S(=O)(=O)N1CCCC1C(=O)N1CCSCC1 (stereo not drawn),-16.03
13,COc1cccc(-c2nc(CNCCCn3cccn3)cs2)c1,28.1
14,Cc1ccc2c(c1)C1(CCNCC1)CN2C(=O)C(C)C,-27.38
15,CCOC(=O)NCCC(=O)NCc1ccnc(Oc2ccc(F)cc2)c1,11.47
16,Cc1cc(C)n(CCNCc2cc(-c3ccc(F)cc3)c[nH]c2=O)n1,135.5
17,Cn1cc(CN2C[C@@H]3COC[C@]3(C(=O)NCc3cccs3)C2)cn1,98.41
18,CC(C(N)=O)N(C)CCCc1cc(-c2ccc(F)cc2)n(C)n1 (stereo not drawn),117.2
19,CCN(C)C[C@@H]1CN(S(=O)(=O)c2ccc(OC)cc2)C[C@@H]1CO,9.662
20,NS(=O)(=O)N1CCC(CSc2ccccc2)C1 (stereo not drawn),-8.118
21,Fc1cccc(-c2c[nH]c([C@@H]3COCCN3C3CCOCC3)n2)c1,5.513
22,O=C(Nc1ccc2c(c1)OCO2)N1CCN(CCc2ccccc2)CC1,10.38

row,Compound,Percent Effect [%]
1,O=S(=O)(c1ccccc1)N1CCOC(Cn2ccnc2)C1 (stereo not drawn),143.1
2,CCCN1CCN(C(=O)c2ccc(Cn3cc(Br)cn3)cc2)CC1,-5.49
3,CN1CCc2ncc(CNc3cc(N(C)C)ncn3)n2CC1.O=C(O)C(F)(F)F,-9.651
4,Cc1ccc(C(C)N(C)CCS(=O)(=O)CCC(N)=O)cc1 (stereo not drawn),1.361
5,Cc1noc(C)c1CC(=O)N1CCCN(C)c2ccc(Cl)cc21,108.2
6,O=C(Cc1cc2c(cc1Cl)OCCO2)N1CC[C@H](CO)[C@H](O)C1,7.536
7,O=C(c1nccc2ccccc12)N(Cc1ccco1)CC1CCCO1 (stereo not drawn),5.16
8,CCN1C(=O)C(c2ccccc2)CC12CCN(c1ncccn1)CC2 (stereo not drawn),-1.132
9,COCc1noc(CN2CCCCC2CCc2cccs2)n1 (stereo not drawn),103.5
10,Cc1cc2n(n1)CC(CNC1CCN(C(=O)C3CC3)CC1)CN2 (stereo not drawn),1.236
11,Cc1cc(C)c(CNC(=O)NCCCNc2ccccn2)c(=O)[nH]1,5.95
12,Cc1cc(NC(=O)N2CCN(c3cccs3)CC2)ccc1C(N)=O,6.081
13,Cc1ncc2c(n1)CCCC2NC(=O)c1ccccc1C(=O)O (stereo not drawn),116.6
14,Cc1ccsc1CN1CC2(CCN(C(=O)C3CC3)CC2)CC1C(=O)O (stereo not drawn),-16.18
15,CCOc1cccc(CN2CCCn3nc(CNS(C)(=O)=O)cc3C2)c1,-2.285
16,CN(C)C(=O)COC[C@]12COC[C@H]1CN(Cc1ccoc1)C2,-6.231
17,Cc1cnc(N2CCc3ncnc(N4CCN(C)CC4)c3CC2)nc1.O=C(O)C(F)(F)F,-5.23
18,CCc1ccccc1OC1CN(C(=O)c2cccs2)C1,3.168
19,O=C(O)C1(Cc2cccc(-c3ccc(F)cc3)c2)CCOCC1,105.2
20,O=C(CN1CCCNC1=O)N(Cc1ccccc1)CC(F)F,-9.06
21,O=C1CC(c2ccc(C(=O)O)cc2)c2ncn(-c3cccnc3)c2N1 (stereo not drawn),-9.053
22,CCc1noc(C(C)N2CCN(CCc3ccncc3)CC2)n1 (stereo not drawn),0.707

row,Compound,Percent Effect [%]
1,c1cnnc(N2CCCC(NCc3nc(C4CC4)no3)C2)c1 (stereo not drawn),9.898
2,Cc1cccnc1CN1CCOC(Cc2cccc3ccccc23)C1 (stereo not drawn),-2.143
3,CCNC(=O)CCN1CCC(c2cc(N3CCOCC3)nc(C)n2)CC1,2.574
4,Cc1cc(Cl)ccc1S(=O)(=O)NCC(C)N1CCN(C)CC1 (stereo not drawn),0.8605
5,CN(C)C(=O)[C@@H]1CCO[C@@H]2CCN(CCc3ccccc3)C[C@@H]21.O=C(O)C(F)(F)F,0.9995
6,Cc1noc(CN2CCN(C(=O)c3ccccn3)CC2)n1,-3.094
7,O=C(c1cccnc1O)N1CCCN(c2cccnn2)CC1,-5.126
8,CC(=O)N1CCN(C(=O)CCOc2ccc(C(C)C)cc2)CC1,-11.35
9,CS(=O)(=O)N1CC2(CCN(C3CCCCC3)C2)Cc2ccccc21 (stereo not drawn),120
10,CCC(CC)(CCCNC(=O)c1c(C)noc1C)C1OCCO1,-3.207
11,CCCSc1nc(N)c(NC(=O)c2ccc(OC)c(OC)c2)c(=O)[nH]1,-5.573
12,COc1c(C2CCCN2C(=O)c2cnc(C)cn2)c(C)nn1C (stereo not drawn),86.16
13,Cn1cc(CCCNC(=O)NC2CCN(c3ccccc3)C2=O)cn1 (stereo not drawn),20.77
14,Cc1ccc(S(=O)(=O)NC2CCC(=O)NC2)cc1Br (stereo not drawn),-11.56
15,CC1CCN(CC(=O)NC2CCN(C(C)c3ccccc3)CC2)CC1.Cl (stereo not drawn),112.7
16,COC(=O)CCN1CCCC1c1cccc2c1OCCO2 (stereo not drawn),6.335
17,O=C(O)C(F)(F)F.O=C(c1cscn1)N1CCCC2(CCN2Cc2cccc(F)c2)C1 (stereo not drawn),96.65
18,O=C(N1CCCCC1)N1CCCC1c1nnc2n1CCNC2 (stereo not drawn),113
19,COc1cccc(-c2noc(C3CCN(Cc4ccc(C)cc4)C3)n2)c1.Cl (stereo not drawn),91
20,COc1ccccc1Cc1cc(O)nc(NC(C)CN(C)C)n1 (stereo not drawn),91.33
21,CCOCCn1nc(C)cc1C(=O)N1CCC2(CC1)[C@H](O)C[C@@H]2OCC,-36.55
22,Cn1ccnc1-c1ccccc1C(=O)N1CCc2c(nc(N)[nH]c2=O)C1,1.911

row,Compound,Percent Effect [%]
1,Cc1cccc(CN2CCc3c(nc(N4CCC(C)CC4)[nH]c3=O)C2)n1,-8.966
2,CC(C)N1CCC(c2nccnc2Nc2ncccn2)CC1,97.4
3,CCS(=O)(=O)N1CCc2ccc(NC(=O)Nc3cccc(SC)c3)cc21,9.677
4,CCn1nc(C)c2ccn(CC(=O)NC3CCCC3)c(=O)c21,-1.508
5,OCCc1cc(CC2(NCc3ccncc3)COC2)no1,9.116
6,CN(C)C(=O)CCC1CCCN(Cc2ccc(-c3cccnc3)cc2)C1 (stereo not drawn),-4.388
7,Cc1ncc(-c2ccnc(NC3CC3)n2)c(-c2cccnc2)n1,88.62
8,O=C(O)C(F)(F)F.O=C1COC2(CCN(Cc3nccs3)CC2)CN1CC1CC1,-7.755
9,Cc1csc([C@@H]2C[C@@H]3CCN(C(=O)c4ccnnc4)C[C@H]3O2)n1,-12.9
10,O=C(CN1CCCCC1Cn1cncn1)NCc1ccccn1 (stereo not drawn),-8.236
11,CC(C(=O)N1CCCN(c2ccc(C#N)cc2)CC1)n1ccnc1 (stereo not drawn),-8.735
12,CC(=O)Nn1c(C)cc(CN2CCC(c3ccncc3)CC2)c1C,-4.141
13,Cn1cc(C(=O)N2CC[C@@H]3[C@@H]2CCN3Cc2ccccc2)cn1.O=C(O)C(F)(F)F,-15.71
14,Cc1ccoc1C(=O)N1Cc2c(Cn3ccnc3)nn(C)c2C1.O=C(O)C(F)(F)F,12.61
15,Cc1ccc(N2CCC3(CCC(=O)N3)CC2)nn1,-16.01
16,CNCc1n[nH]c(=O)n1-c1ccccc1Oc1ccccc1,-7.871
17,CC(=O)N1CCO[C@@H]2CN(Cc3cccc(Cl)c3)C[C@@H]2C1.O=C(O)C(F)(F)F,105.7
18,COc1ccccc1Oc1ncccc1CNC(=O)C(O)C(F)(F)F (stereo not drawn),-1.797
19,Cc1cc(C)n(CC2CCCN2CC(=O)N(C)C)n1 (stereo not drawn),-0.9617
20,COc1ncc(CN2CCOC(C)(C(=O)N3CCOCC3)C2)cn1 (stereo not drawn),124.6
21,O=C(c1ccc(-c2cc[nH]n2)cc1)N1CC[C@H](CO)[C@H](O)C1,0.4
22,CCN(CC(=O)N(C)C)C(=O)C(C)(C)c1ccc2c(c1)OCCO2,-3.526

row,Compound,Percent Effect [%]
1,CCc1c(C(=O)N2CCCN(C(C)=O)CC2)cnn1C(C)(C)C,7.313
2,Cc1ccc(C(=O)N2CCc3nc4c(C)csc4c(=O)n3CC2)cn1,130.6
3,Cc1cc(C)n(CC(=O)N2Cc3cnc(C(C)(C)C)nc3C2)n1,-6.513
4,Cc1cccc2sc(NC(=O)CN3CCCC4(CC3)CNC(=O)O4)nc12 (stereo not drawn),-7.394
5,CC(=O)N1CCN(c2cc(N(C)C)cnn2)CC1,5.157
6,COc1ccc(-c2noc(CN3CCc4cncnc4C3)n2)cc1,-16.15
7,c1cnnc(-c2noc(CCN3CCCO3)n2)c1,93.6
8,Cn1c(Cn2ccnc2)nnc1C1CCN(C(=O)c2ccoc2)CC1,96.26
9,N#Cc1cccnc1N1CCCN(C(=O)CCc2cccs2)CC1,-1.405
10,Cc1ccccc1CN(C)C(=O)Cn1nc(-c2ccc(F)cc2)oc1=O,-30.13
11,CCSc1ccccc1C(=O)NCCN1CCC(c2cccs2)CC1,153.4
12,CCOc1ccccc1CSCCn1nc2ccccn2c1=O,-0.2652
13,CN1CC(c2ccccc2)CC2(CCN(C(=O)c3cccnn3)CC2)C1 (stereo not drawn),0.4144
14,CC1CN(C)c2ccccc2CN1C(=O)NCc1ccon1 (stereo not drawn),0.2534
15,CCC(=O)N1CCC2(CC1)C(c1cccnc1)CC(=O)N2CCOC.O=C(O)C(F)(F)F (stereo not drawn),110.5
16,Cc1nc(CN(C)C2CCN(CCCOc3ccccc3C)C2)no1 (stereo not drawn),109.1
17,Fc1ccc(NCc2ncc[nH]2)cc1Br,-22.04
18,CCOc1cc(-c2cc(=O)n3c(n2)CCCCC3)ccc1O,95.98
19,Cc1cccc(Cn2cc(C)c(N)n2)c1,142
20,Cc1noc(CCNC(=O)C2CSCN2C(=O)C2CCCC2)n1 (stereo not drawn),1.723
